Our source for the potentiation values is PubChem BioAssay AID624464 (National Center for Advancing Translational Sciences (NCATS), 2012).

Hit rate of the full screen: of about 360,000 compounds, about 810 (0.23%) were called active. The list comes from a sample in which actives are over-represented; it also holds similar structures and randomly drawn compounds. Unmarked numbers belong to inactive results. No stated cut-off is given here; in the data, active means potentiation above about 50%; inconclusive means mostly about 30% to 49%; inactive means weaker than that.

D(2) dopamine receptor (Homo sapiens), sequence (P14416 whole entry, looked up): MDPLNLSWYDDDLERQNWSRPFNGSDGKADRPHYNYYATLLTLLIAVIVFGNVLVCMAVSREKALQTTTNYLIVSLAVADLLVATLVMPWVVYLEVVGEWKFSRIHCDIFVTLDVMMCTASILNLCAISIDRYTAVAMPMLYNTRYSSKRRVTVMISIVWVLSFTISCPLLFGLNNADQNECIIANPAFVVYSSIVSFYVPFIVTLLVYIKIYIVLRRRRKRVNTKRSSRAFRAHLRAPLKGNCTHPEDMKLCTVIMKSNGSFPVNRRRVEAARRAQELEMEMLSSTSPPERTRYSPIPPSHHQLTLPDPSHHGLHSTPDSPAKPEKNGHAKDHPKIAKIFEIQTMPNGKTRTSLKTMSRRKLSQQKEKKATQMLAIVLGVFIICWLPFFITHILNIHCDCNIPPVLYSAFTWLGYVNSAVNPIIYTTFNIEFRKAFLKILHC

This test concerns the target D(2) dopamine receptor (Homo sapiens) (UniProt P14416). The experiment in a line: Beta-Arrestin HTS for Positive Allosteric Modulators of the Human D2 Dopamine Receptor: Potentiators. The note with it: DiscoveRx D2 beta-arrestin cells, luminescence, 90 min; hits give high values; 100% = 57 uM dopamine signal. The text has this: There is great interest in identifying small molecule ligands for G-protein coupled receptors (GPCRs) as nearly 50% of all FDA-approved drugs target these important receptor proteins. […] Amongst the dopamine receptors (DARs), the D2 is arguably one of the most validated drug targets in neurology and psychiatry. For instance, all receptor-based antiparkinsonian drugs primarily work via stimulating the D2 DAR, whereas all FDA-approved antipsychotic agents are antagonists of this receptor. The D2 DAR is also therapeutically targeted in other disorders such as restless legs syndrome, tardive dyskinesia, Tourette's syndrome, and hyperprolactinemia.
To this end, a miniaturized qHTS screen was developed to be screened against the Molecular Libraries Small Molecule Repository (MLSMR). This assay seeks to identify potentiators against the D2 DAR.
NIH Molecular Libraries Probe Production Network [MLPCN]
NIH Chemical Genomics Center [NCGC]
PI Name: David Sibley, National Institutes of Neurological Disorders and Stroke
DiscoveRx D2 cells were thawed from frozen stock and seeded at 2,100 cells/ 3 uL/well media (DiscoveRx Plating Reagent 2) with MultiDrop Combi dispenser (Thermo Scientific, Logan, UT) onto white tissue culture treated 1536-well Aurora plates (Brooks Automation, Chelmsford, MA) and allowed to attach overnight at 37 deg C, 5% CO2. Next, 23 nL/well of compound solutions in DMSO were added with a pintool transfer (Kalypsis, San Diego, CA). As the positive control, 1 uL/well dopamine (EC100, 57 uM final concentration) diluted in buffer (HBSS + 10 mM HEPES + SMB + 0.1 %Tween-20) was dispensed to 1 column of each plate. EC20 (Dopamine at 50 nM final concentration) was dispensed to the rest of the plate except columns 1 &2 which were used as negative control (EC=0, buffer only), 1 uL/well as well. The cells were stimulated by compounds and dopamine for 90 minutes at 37 deg C, 5% CO2, after which 1.5 uL/well of DiscoveRx detection reagent was added with BioRAPTR FRD dispenser. The detection reagent was prepared by mixing of Galacton Star Substrate, Emerald II solution and PathHunter buffer (supplied by the assay kit) together at 1:5:19 proportion accordingly just prior to dispensing. The plates were incubated at ambient temperature for 1 hour and then the luminescent signal was read on ViewLux plate reader (PerkinElmer, Waltham, MA).
On to `CN1CCC2(CC1)NC(=O)NC2=O`, for which the potentiation is 11.5%.
Under `COc1ccc(N2CC(C(=O)NCCS(=O)(=O)N3CCN(c4ccccc4)CC3)CC2=O)cc1` (stereo unspecified) stands -8.09%; under `CC1(C)C(=O)CCC2(C)C1=CCC1C2C(=O)CC2(C)C1CCC2(O)C(=O)CO` (stereo unspecified), -30.8%.
Take `CCc1nc2ccc(C(=O)N(C)CCN(C)C)cn2c1N(CC)CCOC`: the potentiation was -8.24%.
Under `O=C1NC(c2ccc(-c3ccccc3[N+](=O)[O-])o2)C(C(=O)c2ccc(Cl)cc2)C(O)(C(F)(F)F)N1` (stereo unspecified) stands 55.4% (active).
Regarding `COC(=O)[C@H]1C[C@H](OC(=O)NCc2ccccc2)[C@@]2(O)CN(S(=O)(=O)c3ccc(C)cc3)CC2[C@H]1C(=O)OC` (stereo partly specified), the potentiation was -0.0644%.
Under `O=C(OCC(=O)N(CCc1ccccc1)Cc1ccccc1)c1ccccc1[N+](=O)[O-]` stands -22.2%.
Under `Cc1ccc(S(=O)(=O)N2CCOCC2)cc1C(=O)NC(=S)N(Cc1ccccc1)C(C)C` stands 10.6%.
The result for `CC(=O)N1CCN(c2ccc(NCc3ccc(C(C)C)cc3)cc2)CC1` reads 62.8% (active).
For the compound `COc1ccc(C(=O)NCCNc2ccc([N+](=O)[O-])cn2)cc1`, the potentiation is -11.5%.
The result for `COc1ccc(C(=O)O/N=C(\N)Cc2ccc(Cl)cc2Cl)cc1OC` reads 94.6% (active); that for `Cc1ccccc1NC(=O)c1nn(-c2ccc(F)c(F)c2)ccc1=O`, -20.8%.
In the case of `Cc1cccnc1NC(=O)CSc1nnc(COc2ccc(C(C)C)cc2)n1C`, the potentiation is -13.7%.
For the compound `CC(C)NC(=O)C1(C)CCCCCN1C(=O)c1ccc(-c2ccccc2)cc1` (stereo unspecified), the potentiation was -9.96%.
Take `COc1ccc(/C=C(\NC(=O)c2ccc(OCC(C)C)cc2)C(=O)OCc2ccco2)cc1`: the potentiation was -7.94%.
For `Cc1ccc(NC(=O)COC(=O)CN2CCCCCC2=O)c(C)c1`, the potentiation was -1.65%.
As for `O=C(Oc1ccccc1C(=S)N1CCCCC1)c1cc([N+](=O)[O-])cc([N+](=O)[O-])c1`, the potentiation was 58.7% (active).
Under `CCOC(=O)c1ccc(N2C(=O)CC(N(C)Cc3ccccc3)C2=O)cc1` (stereo unspecified) stands -5.22%.
On to `COc1cc(C(=O)N2CCN(S(=O)(=O)c3ccc(C(C)C)cc3)CC2)ccc1OCC(=O)N1CCOCC1`, for which the potentiation was 0.615%.
For the compound `CC(OC(=O)c1ccccc1NCCO)C(=O)Nc1ccnn1C(C)C` (stereo unspecified), the potentiation is -3.07%.
As for `CC(C)Cc1ccc(S(=O)(=O)N2CCN(C(=O)c3ccco3)CC2)cc1`, the potentiation was -6.64%.
On to `CCCc1nnc(SCC(=O)N2C(C)CCCC2C)n1CC` (stereo unspecified), for which the potentiation is -7.75%.
The result for `COc1cccc(N=c2oc3c(C)ncc(CO)c3cc2C(N)=O)c1` reads -0.831%; that for `CCN(CC)S(=O)(=O)c1ccc(-c2cn3ccc(C)cc3n2)cc1`, 56% (active); that for `COc1ccc(C(=O)n2nc(-c3ccc(Cl)cc3)nc2N)cc1OC`, -7.87%.
The result for `O=C(CCc1ccccc1)Nc1ccc(NC(=O)C2CCCCC2)nc1` reads -8.09%.
